Records with an inconclusive call do not appear. A call without a number means that no potency is given here. The source made the active and inactive calls. Calls come from the whole dose curve; as a rule, active = well fitted curve in the direction sought with a large enough effect; inconclusive = small, poorly fitted or top-dose-only effect, or another doubt; inactive = no such curve, though single readings can be large; an effect the other way counts as inactive or inconclusive.
Tests used:
[1] = qHTS of pediatric cancer cell lines to identify multiple opportunities for drug repurposing: Primary screen for LAN-5 cells (AID 1347100); note: potency is the fitted concentration of half-maximal effect
Method in brief: (§1)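 Cells (500-1,000/well) in growth media were settled 5 h at 37 degrees C, then given compounds for 48 h. Viability was read as CellTiter-Glo luminescence. Primary runs used MIPE at 11 points (0.78 nM-46 µM) and NPC at 8 points (0.59 nM-46 µM); follow-ups used 11 points.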

[2] = qHTS of pediatric cancer cell lines to identify multiple opportunities for drug repurposing: Primary screen for BT-12 cells (AID 1347101); note: nearly all actives have a fitted effect of over 25% in size
Method in brief: (§2)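 Cells (500-1,000/well) rested 5 h, then received compounds for 48 h; metabolically active cells were measured by CellTiter-Glo luminescence. Final concentrations spanned up to 46 µM (MIPE, 11-point) or 0.59 nM-46 µM (NPC, 8-point) in primary screens, 11-point in follow-ups.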

[3] = qHTS of pediatric cancer cell lines to identify multiple opportunities for drug repurposing: Primary screen for Rh18 cells (AID 1347102); note: nearly all actives have a fitted effect of over 65% in size
Method in brief: as §1

[4] = qHTS of pediatric cancer cell lines to identify multiple opportunities for drug repurposing: Primary screen for OHS-50 cells (AID 1347103); note: nearly all actives have a fitted effect of over 40% in size
Method in brief: as §2

[5] = qHTS of pediatric cancer cell lines to identify multiple opportunities for drug repurposing: Primary screen for RD cells (AID 1347104); note: nearly all actives have a fitted effect of over 55% in size
Method in brief: (§3)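 Quantitative HTS format: each compound titrated (MIPE 11 points from 0.78 nM, NPC 8 points from 0.59 nM) onto cells plated 5 hours earlier. After 48 h at 37 degrees C, CellTiter-Glo luminescence was recorded.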

[6] = qHTS of pediatric cancer cell lines to identify multiple opportunities for drug repurposing: Primary screen for MG 63 (6-TG R) cells (AID 1347105); note: nearly all actives have a fitted effect of over 50% in size
Method in brief: as §3

[7] = qHTS of pediatric cancer cell lines to identify multiple opportunities for drug repurposing: Primary screen for control Hh wild type fibroblast cells (AID 1347106);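 note: series mostly up to about 46 µM; a drop in luminescence marks cytotoxicity and a rise apparent proliferation; nearly all actives have a fitted effect of over 55% in size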
Method in brief: as §1

[8] = qHTS of pediatric cancer cell lines to identify multiple opportunities for drug repurposing: Primary screen for Rh30 cells (AID 1347107); note: series mostly up to about 46 µM; nearly all actives have a fitted effect of over 75% in size
Method in brief: as §1

[9] = qHTS of pediatric cancer cell lines to identify multiple opportunities for drug repurposing: Primary screen for Rh41 cells (AID 1347108);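 note: series mostly up to about 46 µM; luminescence drop marks cytotoxic hits; nearly all actives have a fitted effect of over 70% in size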
Method in brief: as §3

Furin (Homo sapiens) = Furin (Homo sapiens) (UniProt P09958); assay: Furin counterscreen qHTS for Zika virus inhibitors (AID 1347149);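 note: purified recombinant full-length human furin enzyme at 5 nM; fluorescence gain from furin cutting a BOC-RVRR-AMC peptide substrate over 15 min; top concentration of the series differs between compounds; nearly all actives have a fitted effect of over 70% in size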
Sequence of Furin (Homo sapiens) (P09958 whole entry, looked up): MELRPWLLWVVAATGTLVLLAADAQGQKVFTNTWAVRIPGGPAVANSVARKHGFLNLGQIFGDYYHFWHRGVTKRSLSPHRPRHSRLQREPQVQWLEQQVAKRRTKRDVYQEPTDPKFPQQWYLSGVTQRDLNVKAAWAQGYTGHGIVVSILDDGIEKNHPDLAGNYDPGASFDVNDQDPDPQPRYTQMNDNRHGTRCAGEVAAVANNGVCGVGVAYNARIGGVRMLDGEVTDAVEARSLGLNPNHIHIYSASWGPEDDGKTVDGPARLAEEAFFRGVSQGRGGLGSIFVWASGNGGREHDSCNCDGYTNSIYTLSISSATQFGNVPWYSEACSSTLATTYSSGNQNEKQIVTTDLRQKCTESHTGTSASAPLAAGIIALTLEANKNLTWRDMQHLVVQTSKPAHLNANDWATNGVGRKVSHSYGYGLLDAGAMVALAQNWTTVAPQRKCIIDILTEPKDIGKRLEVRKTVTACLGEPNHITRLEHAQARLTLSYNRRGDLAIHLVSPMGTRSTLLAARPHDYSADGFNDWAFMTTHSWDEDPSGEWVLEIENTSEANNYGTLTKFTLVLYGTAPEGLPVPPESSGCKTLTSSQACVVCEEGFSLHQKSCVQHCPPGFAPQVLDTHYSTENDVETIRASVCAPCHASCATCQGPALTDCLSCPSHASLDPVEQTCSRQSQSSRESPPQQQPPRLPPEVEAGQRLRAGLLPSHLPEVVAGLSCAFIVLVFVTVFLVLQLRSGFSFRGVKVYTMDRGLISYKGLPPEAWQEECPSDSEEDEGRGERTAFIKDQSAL
Method in brief: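 Counterscreen measures cleavage of 2 microM BOC-RVRR-AMC, below its ~15 microM Km, by 5 nM full-length human furin at pH 7.0 after a 15-min compound preincubation. Inhibition derives from the 15-min fluorescence increase at 37C.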

Compound: O=C(O)c1c(O)c(-c2ccccc2)nc2ccccc12
- Potency [1]: inactive
- outcome [2]: inactive
- outcome [3]: inactive
- outcome [4]: inactive
- outcome [5]: inactive
- outcome [6]: inactive
- outcome [7]: inactive
- outcome [8]: inactive
- outcome [9]: inactive

Compound: O=C(N/N=C/c1ccc(O)c(O)c1)c1cc2ccccc2cc1O
- Potency (Furin (Homo sapiens)): inactive

Compound: CC1(C)CCC(C)(C)c2cc(C3(c4ccc(C(=O)O)cc4)OCCO3)ccc21
- Potency (Furin (Homo sapiens)): inactive

Compound: Nc1ccccc1N
- Potency [1]: 17.2 µM (active)
- outcome [6]: inactive
- outcome [7]: inactive
